Reference: ChEMBL document CHEMBL3988442, “University of Dundee, Small-Polar-MMV Screening Library” (2021)
About 13,000 (27%) of roughly 48,000 compounds showed an effect of 50% or more. This is one part of the list.

These compounds were tested on Wolbachia pipientis (assay: Anti-Wolbachia Cell-Based Screen). Conditions: 5 µM.
Assay type: functional
Set-up: scale not given: in the data most compounds retested in dose-response had high values

Row | Compound | Percent Effect
1 | CC(C)C(=O)NCc1ccc(-n2cncn2)nc1 | -6.912%
2 | CCN1CCN(C2CCN(Cc3c(C)noc3C)CC2)C1=O | -0.1089%
3 | COc1ccccc1CN1C(=O)O[C@@H]2CN(CC3CC3)C[C@@H]21 | 6.078%
4 | CN(Cc1ccco1)C(=O)NCC(c1cccs1)N(C)C (stereo not drawn) | 1.793%
5 | CC(C)Oc1ccc(CN2CCN3CCN(C)CC3C2)cc1CO (stereo not drawn) | 9.29%
6 | O=C1CCC2(CCOC2)CN1CCCOc1cccnc1 (stereo not drawn) | 36.56%
7 | COCC1CN(c2ccc(C)nn2)Cc2cnn(C)c21.O=C(O)C(F)(F)F.O=C(O)C(F)(F)F (stereo not drawn) | 88.37%
8 | Cc1ccc(CN2CCC3(CC2)COCCN3S(C)(=O)=O)o1.O=C(O)C(F)(F)F | 105%
9 | O=C(CC1CC1)N[C@@H]1CN(Cc2ccco2)C[C@@H]2CCCO[C@@H]21.O=C(O)C(F)(F)F | -7.613%
10 | CC1=C(C(=O)NCc2cccnc2-n2cnc3ccccc32)OCCO1 | -15.12%
11 | Nc1nnc(SCC(=O)NCC(O)c2ccccc2)s1 (stereo not drawn) | 7.273%
12 | Cc1ncnc2c1CCN(Cc1nccs1)CC2.O=C(O)C(F)(F)F | -9.134%
13 | CCn1cnnc1C1CCN(C(=O)c2cnc(C3CC3)s2)CC1 | -9.527%
14 | Cc1cc(N2CCN(Cc3nccn3C)CC2)cc(C)n1 | -5.748%
15 | COc1ccccc1C1Cn2c(C)cnc2CN1Cc1ccc(C)nc1 (stereo not drawn) | 131%
16 | CC1CN(c2ccc(C#N)cn2)CCN1c1ccc2nncn2n1 (stereo not drawn) | -4.12%
17 | O=C(c1ccncc1)N1Cc2ccccc2OC2(CCOCC2)C1 | -8.514%
18 | CNC(=O)[C@@H]1C[C@H]2CN(Cc3csc(C)n3)C[C@H]2N1C(C)C.O=C(O)C(F)(F)F.O=C(O)C(F)(F)F | 116.9%
19 | CN1Cc2ccccc2CC2(CCN(CCO)CC2)C1=O.O=C(O)C(F)(F)F | 115.9%
20 | COc1cccc(CNc2cnn(C)c(=O)c2Cl)c1 | -15.43%
21 | COc1cccc(C2CCN2C(=O)c2cnccn2)c1 (stereo not drawn) | -9.896%
22 | Cc1nc(-c2ccc(C(=O)O)cc2)cc(C2CCN(C(C)C)C2)n1 (stereo not drawn) | -2.545%
23 | CC(C)NC(=O)N1CCCn2cnc(CO)c2C1.O=C(O)C(F)(F)F | 89.15%
24 | Cc1nn2c(N3CCCC(C(N)=O)C3)cc(-c3ccccc3)nc2c1C (stereo not drawn) | -84.47%

Row | Compound | Percent Effect
25 | CN(CC(=O)NS(=O)(=O)c1cccs1)Cc1ccccc1 | -0.04031%
26 | O=c1[nH][nH]cc1-c1ccnc(NCCc2ccc(F)cc2)n1 | 99.64%
27 | CC1(C)OC(=O)N(CCCC(=O)c2ccc(F)cc2)C1=O | 116.7%
28 | O=C(c1cccc(CNC/C=C/c2ccccc2)c1)N1CCCC1 | -7.138%
29 | CC(C)CC(=O)N1C[C@@H]2CCN(c3cnccn3)C[C@@H]2C1.O=C(O)C(F)(F)F | 83.3%
30 | Cc1c2nnn(CC(=O)N(C)C)c(=O)c2nn1C | 15.44%
31 | O=C(NCCNc1cnccn1)C1CCN(C(=O)N2CCCC2)CC1 | 14.69%
32 | Cc1cccc(-c2nc(C)nn2CN2CCN(S(C)(=O)=O)CC2)c1 | -9.044%
33 | CC(=O)N1CCC(c2nc3ccc(-c4cccc(F)c4)cn3n2)CC1 | 114.3%
34 | CC(C)c1cc(C(=O)NC2CCN(CC(N)=O)CC2)nn1C(C)(C)C | 128%
35 | CCc1cnc(N)nc1NCCC(=O)NC1CCCCC1 | 31.74%
36 | CCN1C(=O)CC(c2cnn(C)c2)C12CCN(C(=O)c1ccoc1)CC2 (stereo not drawn) | 0.4401%
37 | O=C1NCCCc2[nH]c(Cc3cccc(Cl)c3)nc21 | -5.245%
38 | CC(C)N1Cc2cccc(NCC(=O)N(C)C3CCCCC3)c2C1 | -12.78%
39 | COc1ccc(C2CC(=O)NCc3nc(N(C)C)sc32)c(O)c1 (stereo not drawn) | -25.68%
40 | CCCOc1ccccc1CN[C@@H]1CCC[C@H]1Cc1cc(C)no1.O=C(O)CC(O)(CC(=O)O)C(=O)O | 112%
41 | COc1ccc2c(c1)nc1n2[C@@H](CNC(=O)c2ccccn2)COC1 | 1.575%
42 | CNc1ncc(CN(C)Cc2cc(O)c3cc(F)ccc3n2)cn1 | -2.585%
43 | COc1nc(C)c(C(=O)N2CCC(C(O)Cc3ccccc3)CC2)s1 (stereo not drawn) | 114.7%
44 | COC[C@@]12CC[C@@H](N3CCOCC3)C[C@H]1CCN(c1ccc(Cl)cn1)C2 | -5.579%
45 | COCCC1(C(=O)NCCc2nncn2C2CC2)CCC1 | -3.297%
46 | O=C1C[C@@H]2CCN(Cc3ccccc3)C[C@@H]2CCN1c1ccccc1 | 1.893%
47 | Cc1cc(C)nc(N2CCC(C(=O)Nc3ccc(C(C)C)cc3)CC2)n1 | 135.6%
48 | Cc1nc(C2CCN(C(=O)c3ccc(Cl)s3)CC2)cc(=O)[nH]1 | -8.54%

Row | Compound | Percent Effect
49 | O=C(O)c1ccc(Cc2cccc(F)c2)nc1 | 176.5%
50 | CC(C)Cc1cc(CNC(=O)c2ccccc2C2CCNC2)no1 (stereo not drawn) | 0.6659%
51 | CCC1CN(C(=O)c2cncc(C)c2)CCC(=O)N1Cc1ccccc1 (stereo not drawn) | -10.11%
52 | Cc1cc(C(=O)N2C[C@@H](CN(C)CCN(C)C)[C@@H](CO)C2)nc(C)n1 | -17.75%
53 | CN(C)C(=O)c1nc(CN2CC(Cc3ccccc3)CC2=O)no1 (stereo not drawn) | 4.683%
54 | O=C(NCCCSC1CCCCC1)C1NCCc2[nH]cnc21 (stereo not drawn) | -0.8236%
55 | CNS(=O)(=O)C1CCN(c2cc(C(C)C)nc(C(C)C)n2)C1 (stereo not drawn) | 80.93%
56 | CN1CCCC(CNC(=O)N2CCN(Cc3ccon3)CC2)C1 (stereo not drawn) | -11.04%
57 | CC(C)n1c(C2CCCN(CC(=O)NC3CC3)C2)nc2ccccc21 (stereo not drawn) | -1.015%
58 | Cc1ccc(N2CCC3(CC2)CCN(C2CCOC2)CC3)nn1.O=C(O)C(F)(F)F (stereo not drawn) | -7.269%
59 | CCc1nccn1C1CCCN(C(=O)c2cnn(C)c2C2CC2)C1 (stereo not drawn) | 0.8841%
60 | CC(O)C(=O)N1CCC(c2[nH]ncc2-c2ccccc2)CC1 (stereo not drawn) | 105.3%
61 | CC1CCN(CC(O)Cn2cnc3ccsc3c2=O)CC1 (stereo not drawn) | -6.513%
62 | CN(Cc1cc(=O)c(O)co1)C1CCCN(c2ccccc2)C1 (stereo not drawn) | -2.476%
63 | CCc1nc(COc2ccc(N(C)C(C)=O)cc2)no1 | -47.78%
64 | CN(CCc1cn[nH]c1)C(=O)C1CC(=O)N(Cc2ccccn2)C1 (stereo not drawn) | 3.692%
65 | CCc1cnc(NCCS(=O)(=O)CC(C)C)nc1 | -2.356%
66 | COc1cccc(C(=O)NS(=O)(=O)c2cccc(C#N)c2)c1 | 105.7%
67 | COCCC1(CO)CCCN(C(=O)c2cc(C#N)c(=O)[nH]c2C)C1 (stereo not drawn) | 6.218%
68 | O=C(c1nc(Cc2c[nH]c3ccccc23)no1)N1CCOCC1 | 109.7%
69 | NC(=O)CC1CCN(C(=O)c2cccn2Cc2cccs2)CC1 | 101.5%
70 | NCc1csc(CCc2ccccc2)n1 | -7.942%
71 | CN1Cc2cc(F)ccc2N(CC(C)(C)O)CCC1=O | 116.8%
72 | CCn1cc(-c2cncn2CCc2ccc3c(c2)OCCO3)cn1.Cl | 128.2%

Row | Compound | Percent Effect
73 | CN(C)CCN1CC[C@@H]2[C@@H]1CCN2C(=O)c1cccc(Cl)c1 | -16.88%
74 | Cc1cccc(C(=O)N2CCN(c3ccccc3F)CC2)n1 | -20.73%
75 | O=C(NC1CCc2nccn2C1)c1ccc(OCC2CC2)nc1 (stereo not drawn) | -10.39%
76 | Cc1cc(C)n(-c2ccc(C(=O)NCc3cncn3CC(C)C)cc2)n1 | -4.296%
77 | CCn1ncnc1CN(CCOC)Cc1ccc(C)cc1 | -0.7993%
78 | CCc1cnc(N2CC[C@H]3[C@@H]2CCC(=O)N3c2ccccc2)nc1.O=C(O)C(F)(F)F | 97.82%
79 | CS(=O)(=O)NC[C@@H]1OC[C@H]2CN(C(=O)c3ccccn3)CC[C@H]21.O=C(O)C(F)(F)F | -10.63%
80 | CCC(NC(=O)c1ccc2[nH]ccc2c1)C(=O)N1CCOCC1 (stereo not drawn) | 6.827%
81 | O=C(NCc1cc[nH]n1)N1CCN(c2ccccc2Cl)CC1 | 14.41%
82 | CCNC(=O)[C@@H]1C[C@H](N)CN1c1cc(CC)nc(N(C)C)n1 | 116.6%
83 | CCn1cnnc1C1CCN(C(=O)COCCc2ccccc2)CC1 | 1.598%
84 | CCOC(=O)C1(Cc2cccc(OC)c2)CCN(Cc2ncc[nH]2)CC1 | -0.1816%
85 | c1cc(NCc2ccsc2)cc(-c2nnc[nH]2)c1 | -4.767%
86 | CS(=O)(=O)N1CCn2c(C(=O)N3CCOCC3)cnc2C1 | -13.12%
87 | CC(C)N1CCC(NC(=O)NC2CCOc3ccc(Br)cc32)CC1 (stereo not drawn) | 4.745%
88 | CCC(C)NC(=O)c1ccc(CNC(=O)CC(C)(C)C)cc1 (stereo not drawn) | 3.529%
89 | Cc1cccc(CNC(=O)CC2CCN(S(C)(=O)=O)CC2)n1 | 82.07%
90 | Cc1cccc(NC(=O)[C@@H]2CCCN2CC(=O)N2CCCCCC2)n1 | 2.208%
91 | c1ccn2c(C3CCCN3Cc3nc(C4CC4)no3)nnc2c1 (stereo not drawn) | 89.02%
92 | Cc1ncc(C(=O)NCCOc2ccccc2F)c(C)n1 | -10.65%
93 | Cc1cc(CN2CCC(O)(Cn3ccc4ncccc43)CC2)c(C)s1 | 75.84%
